We go through 15 compounds from PubChem BioAssay (NCATS).

Unmarked numbers belong to inactive results. Calls come from the whole dose curve; as a rule, active = well fitted curve in the direction sought with a large enough effect; inconclusive = small, poorly fitted or top-dose-only effect, or another doubt; inactive = no such curve, though single readings can be large; an effect the other way counts as inactive or inconclusive. Records with an inconclusive call do not appear.

One assay can be described thus: qHTS to identify inhibitors of the type 1 interferon - major histocompatibility complex class I in skeletal muscle: primary screen against the NCATS Mechanism Interrogation Plate v5.0 (MIPE) Libary (AID 1347411).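 Note: plate controls were vehicle for no effect and reference inhibitor for full effect; nearly all actives have a fitted effect of over 65% in size.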 As to conditions: iHSKM cells + IFN-b, HiBiT-tagged MHC-I luminescence, 24 h; series mostly up to 45.8 µM; activity change, negative = inhibition: at the top concentration. An outline of the steps: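 Immortalized human C25cl48 myoblasts with HiBit knocked into endogenous HLA-B*08:01 were stimulated with 4.0 ng/ml IFN-beta and exposed to compounds (11-point 1:3 titration, top 46 uM final) for 24 hrs at 37 C; HiBiT lytic luminescence measured.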
A general note: qHTS replaces the single test concentration by a dilution series.
In the case of `CCOc1ccccc1-n1c(C(C)N2CCN(C(=O)COc3ccc(Cl)cc3)CC2)nc2ccccc2c1=O` (stereo not given), the “activity change, negative = inhibition” value was -18%.

In the case of `CC1=C2C[C@H]3[C@@H](CC=C4C[C@@H](O)CC[C@@]43C)[C@@H]2CC[C@]12O[C@@H]1C[C@H](C)CN[C@H]1[C@H]2C`, the “activity change, negative = inhibition” value is -4.86%.

As to `C[C@]12CC[C@H]3[C@@H](CC[C@@]45O[C@@H]4C(O)=C(C#N)C[C@]35C)[C@@H]1CC[C@@H]2O`, the “activity change, negative = inhibition” value is -19.6%.

`COc1cc(C)[nH]c(=O)c1CNC(=O)c1c(C)n([C@H](C)C2CCOCC2)c2ccccc12`: the “activity change, negative = inhibition” value is -1.8%.

The nature of a further assay: Validation qHTS assay for inhibitors of Activation Induced Cytidine Deaminase (AID): UDG Counterscreen signal (AID 1347427). Note: 0% is about no effect. Particulars: biochemical UDG counterscreen, fluorescence signal; series mostly up to 115 µM; activity, negative = inhibition: at the top concentration. The procedure, abridged:
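Counterscreen read of UDG activity (2 U/mL, 4/3x) in the FRET deamination format with AID (1 uM, 4/3x), DJC20/DJC23 substrates (250 nM, 4x), 4 h at room temperature. NaOH stop, fluorescence at 560 ex/665 em.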
In the case of `NC(Cc1ccc(N(CCCl)CCCl)cc1)C(=O)O` (stereo not given), the “activity, negative = inhibition” value was -3.4%.

Take `CCCn1c(C)c(C(=O)c2ccc3ccccc3c2)c2ccccc21`: the “activity, negative = inhibition” value was -8.62%.

With `C=CCN1CC[C@]23c4c5ccc(O)c4O[C@H]2/C(=N/NC(=O)c2ccccc2)CC[C@@]3(O)[C@H]1C5`, the “activity, negative = inhibition” value was 8.7%.

For `N[C@@H](Cn1ccc(=O)[nH]c1=O)C(=O)O`, the “activity, negative = inhibition” value was 9.85%.

On to `N[C@@H](CCl)C(=O)O`, for which the “activity, negative = inhibition” value is 11.4%.

Turning to `O=c1c2ccccc2[se]n1-c1ccccc1`, the “activity, negative = inhibition” value is 4.37%.

`C[C@@H]1[C@@H]2Cc3ccc(O)cc3[C@@]1(C)CCN2CC1CC1`: the “activity, negative = inhibition” value was 6.62%.

For the compound `O=[N+]([O-])c1ccc2nc(N3CCNCC3)ccc2c1`, the “activity, negative = inhibition” value is -11.7%.

Turning to `C=CCN1CC[C@]23c4c5ccc(O)c4O[C@@H]2/C(=N/N=C2\CC[C@@]4(O)C6Cc7ccc(O)c8c7[C@@]4(CCN6CC=C)[C@@H]2O8)CC[C@@]3(O)C1C5`, the “activity, negative = inhibition” value is 7.7%.

For the compound `C=CCN1CCc2cccc3c2[C@H]1Cc1ccc(O)c(O)c1-3`, the “activity, negative = inhibition” value was -2.41%.

`COc1ccc2c(c1)c(CCN1CCOCC1)c(C)n2C(=O)c1cccc(Cl)c1Cl`: the “activity, negative = inhibition” value is 14.4%.
